# Reference: PubChem BioAssay (Tox21)
# Results filed as inconclusive are left out. Entries that show only a call come without a potency. The source made the active and inactive calls. The call rests on the fitted dose curve; in most records, active means well fitted cell-killing curve with a large enough effect in the repeat runs; inconclusive means weak or mixed curves, or effect the other way; inactive means flat fitted curve, though single readings scatter.
# Experiment: cAMP Responsive Elements (CRE) small molecule antagonists, cell-based qHTS assay: qHTS cell viability counter screen (AID 2060913); further: nearly all actives have a fitted effect of over 40% in size
# Conditions: CRE-bla HEK293T viability, CellTiter-Glo luminescence, 5 h; series mostly up to 92.4 µM
# Excerpt: U.S. Tox21 Program National Center for Advancing Translational Sciences [NCATS] Division of Preclinical Innovation [DPI] U.S. Environmental Protection Agency [EPA] National Institutes of Environmental Health Sciences [NIEHS] National Toxicology Program [NTP] U.S. Food and Drug Administration [FDA] Tox21 Assay Overview: CREB (cyclic-AMP Responsive Element Binding Protein) is a cellular transcription factor. It binds to certain DNA sequences called cAMP Responsive Elements (CRE) and regulates the transcription of the genes. […] This cell line can be used to find agonists/antagonists of the cyclic AMP signaling pathway. The activation of the report gene under culture conditions can be detected by fluorescence intensity. This cell line has been used to screen the Tox21 10K compound library to identify agonists that induce oxidative stress. The cytotoxicity of the Tox21 compound library against the CRE-bla cell line was tested in parallel by measuring the cell viability using CellTiter-Glo assay (Promega, Madison, WI) in the same wells.
# Tox21 Assay Protocol Summary: CRE-bla Hek 293T cells were suspended in assay medium (DMEM containing 10% dialyzed FBS, 0.1 mM NEAA, 1 mM sodium pyruvate and 25 mM HEPES) and dispensed at 2,000 cells/4 uL /well into 1536-well black wall/clear bottom plates using a Multidrop Combi (ThermoFisher Scientific, Waltham, MA) dispenser. After the assay plates were incubated at 37 C/5% CO2 for 18 hrs, 23 nL of compounds dissolved in DMSO, positive controls or DMSO only was transferred to the assay plate by a pintool workstation (Kalypsys, San Diego, CA), followed by addition of 1 uL of 1.25uM NKH477 (0.25 uM as final concentration) in assay medium using a Flying Reagent Dispenser (Aurora Discovery, San Diego, CA). The plates were incubated at 37 C and 5% CO2 for 3 hrs. Then 1 uL of LiveBLAzer B/G FRET substrate (Invitrogen, Carlsbad, CA) was added to each well using Bioraptr Flying Reagent Dispenser (FRD, Aurora Discovery, San Diego, CA). The plates were incubated at room temperature for 2 h, then fluorescence intensities were measured using an Envision plate reader (PerkinElmer, Shelton, CT) at Excitation 405nm, Emission 460nm and 530nm. The % activity was determined from the ratio of 460nm/530nm. For cell viability readout that measures cytotoxicity, 4 uL /well of CellTiter-Glo reagent was added into the assay plates using Bioraptr FRD. After 30 min incubation at room temperature, the luminescence intensity in the assay plates was measured using a ViewLux (PerkinElmer, Shelton, CT) plate reader.
row,Compound,Potency
1,CCOC(=O)CC(C)O (stereo not given),inactive
2,CC(C(=O)O)c1ccc(-c2ccccc2)c(F)c1 (stereo not given),inactive
3,CCS(=O)(=O)CCn1c([N+](=O)[O-])cnc1C,inactive
4,CN(C)[C@@H]1C(=O)C(C(N)=O)=C(O)[C@@]2(O)C(=O)C3=C(O)c4c(O)cccc4C[C@H]3C[C@@H]12,inactive
5,c1ccc(Sc2ccccc2)cc1,inactive
6,CCCCCCCCCCCCCC(=O)OC,inactive
7,CCN[C@H]1CN(CCCOC)S(=O)(=O)c2sc(S(N)(=O)=O)cc21,inactive
8,CC(Cc1cccc(C(F)(F)F)c1)NCCOC(=O)c1ccccc1 (stereo not given),inactive
9,CC(=O)c1ccc2ccc3ccccc3c2c1,inactive
10,OCCN1CCNCC1,inactive
11,Cc1ccc(C)cc1,inactive
12,CC(C)C1=CC2=CC[C@@H]3[C@](C)(CCC[C@@]3(C)C(=O)O)[C@H]2CC1,inactive
13,CCCCCC1C(=O)CCC1CC(=O)OC (stereo not given),inactive
14,CC(C)C(=O)OCCc1ccccc1,inactive
15,C[Si](C)O[Si](C)C,inactive
16,CCCSS/C(CCO)=C(\C)N(C=O)Cc1cnc(C)nc1N,inactive
17,O=C(O)c1ccccc1NCCc1ccccc1,inactive
18,O=C(Oc1ccccc1)c1ccccc1C(=O)Oc1ccccc1,inactive
19,CCCC(C)CCC(C)=O (stereo not given),inactive
20,CCCCCCC(O)CCOC(C)=O (stereo not given),inactive

row,Compound,Potency
1,Nc1cnn([C@@H]2O[C@H](CO)[C@@H](O)[C@H]2O)c(=O)n1,inactive
2,C[C@@H](C1=C(CCN(C)C)Cc2ccccc21)c1ccccn1,inactive
3,O=C(Nc1ccc([N+](=O)[O-])cc1)Nc1ccc([N+](=O)[O-])cc1,inactive
4,C=C(C)C(=O)OCCCCCCCCCCCCC,inactive
5,CC/C=C\C#N,inactive
6,CCCCC(CC)COC(=O)CS (stereo not given),inactive
7,Nc1ccc(C(=O)N2CC3CC(CN(Cc4ccccc4)C3)C2)cc1,inactive
8,CC(=O)C(C)O (stereo not given),inactive
9,NC(=O)[C@@H]1CSSCCC(=O)N[C@@H](CCCCN=C(N)N)C(=O)NCC(=O)N[C@@H](CC(=O)O)C(=O)N[C@@H](Cc2c[nH]c3ccccc23)C(=O)N2CCC[C@H]2C(=O)N1,inactive
10,Cc1ccc(C(C)NC(=O)[C@@H](NC(=O)OC(C)C)C(C)C)cc1 (stereo not given in full),inactive
11,C/C(=C1\CCOC(=O)S1)N(C=O)Cc1cnc(C)nc1N,inactive
12,COC(=O)CCSCCC(=O)OC,inactive
13,C=CCNC(N)=S,inactive
14,Cc1ccccc1OCC(O)CO (stereo not given),inactive
15,CN=C(NC#N)NCCSCc1csc(N=C(N)N)n1,inactive
16,CCc1ccc(C(c2ccc(CC)cc2)C(Cl)Cl)cc1,inactive
17,CC(=O)OCCN(CCOC(C)=O)c1ccc(N=Nc2ccc([N+](=O)[O-])cc2C#N)cc1,inactive
18,CC(=O)Nc1ccc(OCCOCCOc2ccc(NC(C)=O)cc2)cc1,inactive
19,Cc1cn([C@H]2C=C[C@@H](CO)O2)c(=O)[nH]c1=O,inactive
20,CCOCC(=O)O,inactive
